This note sets out measurements from the antibiotic and cytotoxicity screens of Wong et al. (2023).

In all, about 39,000 compounds went through this assay and about 3,300 (8.5%) were called active. The full list was thinned out, with actives kept by preference.

The subject of the assay is HepG2. Briefly: cytotoxicity call (relative viability < 0.9). Conditions: 10 µM.
With `Cc1ccc(S(=O)(=O)N(C)C[C@H]2OCCCC[C@@H](C)Oc3ccc(NC(=O)Cc4ccccc4)cc3C(=O)N([C@@H](C)CO)C[C@@H]2C)cc1`, the cytotoxicity call is “inactive”.

Turning to `Cc1noc(C)c1NC(=O)N(C)C[C@@H]1Oc2c(NC(=O)C3CC3)cccc2C(=O)N([C@H](C)CO)C[C@@H]1C`, the cytotoxicity call is “inactive”.

`COc1ccc(S(=O)(=O)N(C)C[C@H]2Oc3c(NC(=O)Nc4c(C)noc4C)cccc3C(=O)N([C@H](C)CO)C[C@@H]2C)cc1`: the cytotoxicity call was “inactive”.

As for `CON=C(C(=O)NC1C(=O)N2C(C(=O)O)=C(CSC(=O)c3ccco3)CSC12)c1csc(N)n1.Cl` (stereo not given), the cytotoxicity call is “inactive”.

Regarding `C[C@@H]1CN([C@@H](C)CO)C(=O)c2cc(NC(=O)Cc3ccccc3)ccc2O[C@@H]1CN(C)S(C)(=O)=O`, the cytotoxicity call is “inactive”.

As to `COc1ccc(CN(C)C[C@H]2Oc3c(NC(=O)c4ccc(-c5nccs5)cc4)cccc3C(=O)N([C@@H](C)CO)C[C@@H]2C)cc1`, the cytotoxicity call is “inactive”.

In the case of `C[C@@H]1CCCCO[C@@H](CN(C)S(=O)(=O)c2ccccc2)[C@H](C)CN([C@H](C)CO)C(=O)c2cc(NC(=O)c3ccccc3)ccc2O1`, the cytotoxicity call is “inactive”.

`O=C(C[C@@H]1C[C@H]2c3cc(NC(=O)NC4CCCC4)ccc3O[C@H]2[C@@H](CO)O1)NCc1ccc(-c2ccccc2)cc1`: the cytotoxicity call was “inactive”.

For the compound `CN1C(=O)Cc2cc(NS(C)(=O)=O)ccc21`, the cytotoxicity call is “inactive”.

As for `O=C(N[C@H](c1ccc(F)cc1)c1ccc2ccccc2n1)C1CCN(Cc2ccc3ccccc3n2)CC1`, the cytotoxicity call was “inactive”.

For the compound `CC(C)N1CC[C@@H](CNCc2ccc(Oc3ccccc3)cc2)Oc2c(NC(=O)c3ccncc3)cccc2C1=O`, the cytotoxicity call is “inactive”.

Consider `NNC(=O)[C@H]1CCCNC1=O`, for which the cytotoxicity call is “active”.

For `C[C@@H]1CN([C@@H](C)CO)C(=O)c2cc(C#Cc3ccccc3F)cnc2O[C@H]1CN(C)S(=O)(=O)c1ccccc1F`, the cytotoxicity call is “active”.

Consider `CC(C)(Sc1cc(C(C)(C)C)c(O)c(C(C)(C)C)c1)Sc1cc(C(C)(C)C)c(OC(=O)CCC(=O)O)c(C(C)(C)C)c1`, for which the cytotoxicity call is “inactive”.

Take `Cc1ccc(S(=O)(=O)Nc2ccc3c(c2)C(=O)N([C@H](C)CO)C[C@H](C)[C@@H](CN(C)C(=O)Nc2ccccc2)OCCCC[C@H](C)O3)cc1`: the cytotoxicity call is “inactive”.

Regarding `C[C@H](CO)N1C[C@H](C)[C@H](CN(C)C(=O)CN(C)C)Oc2cc(C#Cc3ccc(F)cc3)ccc2S1(=O)=O`, the cytotoxicity call was “inactive”.

Consider `C=CCn1c(O)c(C#N)c(C)cc1=O`, for which the cytotoxicity call is “inactive”.

For the compound `C[C@@H]1CN([C@@H](C)CO)C(=O)Cc2cc(NC(=O)Cn3cnnn3)ccc2O[C@H]1CN(C)S(=O)(=O)c1ccccc1`, the cytotoxicity call is “inactive”.

In the case of `C[C@@H]1CN([C@H](C)CO)C(=O)c2cc(NC(=O)Nc3ccccc3)ccc2O[C@@H]1CN(C)Cc1ccc(Oc2ccccc2)cc1`, the cytotoxicity call is “active”.

Turning to `C[C@H]1CCCCO[C@H](CN(C)C(=O)Nc2ccc(F)cc2)[C@@H](C)CN([C@@H](C)CO)C(=O)c2cc(NC(=O)Nc3ccc4c(c3)OCO4)ccc2O1`, the cytotoxicity call was “inactive”.

Take `Cc1noc(C)c1NC(=O)Nc1ccc2c(c1)C(=O)N([C@H](C)CO)C[C@H](C)[C@H](CN(C)CC1CCCCC1)OCCCC[C@H](C)O2`: the cytotoxicity call is “inactive”.

Take `COC1=CC(=O)C(O)=CC1=CC=Cc1ccccc1`: the cytotoxicity call is “active”.

Take `C[C@@H](O)CN1CCN(S(=O)(=O)C2CC2)CC1`: the cytotoxicity call is “inactive”.

With `C[C@@H]1CCCCO[C@@H](CN(C)Cc2ccc(Cl)c(Cl)c2)[C@H](C)CN([C@@H](C)CO)C(=O)c2cc(NS(=O)(=O)c3ccc(Cl)cc3)ccc2O1`, the cytotoxicity call is “active”.

Take `COc1ccc(S(=O)(=O)Nc2ccc3c(c2)CC(=O)N([C@@H](C)CO)C[C@@H](C)[C@@H](CN(C)Cc2ccc(Oc4ccccc4)cc2)O3)cc1`: the cytotoxicity call is “inactive”.

Turning to `C[C@H](CO)N1C[C@H](C)[C@H](CN(C)C(=O)Nc2ccc(C(F)(F)F)cc2)OCCCC[C@H](C)Oc2ccc(NS(=O)(=O)c3ccc(Cl)cc3)cc2C1=O`, the cytotoxicity call was “active”.
